In the supplement of paper PMC11732987, “Enantioselective OTUD7B fragment discovery through chemoproteomics screening and high-throughput optimisation” (Communications Chemistry, 2025):

Experiments:
Assay in all cases: log2 ratio of Biotin-Ahx-Ub-VS probe labelling (fragment/DMSO); higher = less target engagement (more negative = stronger competition), active = hit call of the paper (q ≤ 0.05, log2 ratio ≤ -1)
Conditions in all cases: compound concentration: 200 uM; treatment time: 3 h
USP34 = USP34 (UniProt Q70CQ2)
In short: (§1)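 Average log2 ratios of fragment over vehicle were obtained by unpaired t-test from global-median-normalised Spectronaut label-free quantities. Proteins with ≥2 unique peptides were included. HEK293T lysate (495 µg per sample) was treated in triplicate with fragment at 200 µM or vehicle for 3 h, then with Biotin-Ahx-Ub-VS at 0.5 µM final for 1 h, and labelled DUBs were NeutrAvidin-enriched and run by diaPASEF LC-MS/MS.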

USP36 = biological target: T1, USP36 (UniProt Q9P275)
T1 sequence (whole entry): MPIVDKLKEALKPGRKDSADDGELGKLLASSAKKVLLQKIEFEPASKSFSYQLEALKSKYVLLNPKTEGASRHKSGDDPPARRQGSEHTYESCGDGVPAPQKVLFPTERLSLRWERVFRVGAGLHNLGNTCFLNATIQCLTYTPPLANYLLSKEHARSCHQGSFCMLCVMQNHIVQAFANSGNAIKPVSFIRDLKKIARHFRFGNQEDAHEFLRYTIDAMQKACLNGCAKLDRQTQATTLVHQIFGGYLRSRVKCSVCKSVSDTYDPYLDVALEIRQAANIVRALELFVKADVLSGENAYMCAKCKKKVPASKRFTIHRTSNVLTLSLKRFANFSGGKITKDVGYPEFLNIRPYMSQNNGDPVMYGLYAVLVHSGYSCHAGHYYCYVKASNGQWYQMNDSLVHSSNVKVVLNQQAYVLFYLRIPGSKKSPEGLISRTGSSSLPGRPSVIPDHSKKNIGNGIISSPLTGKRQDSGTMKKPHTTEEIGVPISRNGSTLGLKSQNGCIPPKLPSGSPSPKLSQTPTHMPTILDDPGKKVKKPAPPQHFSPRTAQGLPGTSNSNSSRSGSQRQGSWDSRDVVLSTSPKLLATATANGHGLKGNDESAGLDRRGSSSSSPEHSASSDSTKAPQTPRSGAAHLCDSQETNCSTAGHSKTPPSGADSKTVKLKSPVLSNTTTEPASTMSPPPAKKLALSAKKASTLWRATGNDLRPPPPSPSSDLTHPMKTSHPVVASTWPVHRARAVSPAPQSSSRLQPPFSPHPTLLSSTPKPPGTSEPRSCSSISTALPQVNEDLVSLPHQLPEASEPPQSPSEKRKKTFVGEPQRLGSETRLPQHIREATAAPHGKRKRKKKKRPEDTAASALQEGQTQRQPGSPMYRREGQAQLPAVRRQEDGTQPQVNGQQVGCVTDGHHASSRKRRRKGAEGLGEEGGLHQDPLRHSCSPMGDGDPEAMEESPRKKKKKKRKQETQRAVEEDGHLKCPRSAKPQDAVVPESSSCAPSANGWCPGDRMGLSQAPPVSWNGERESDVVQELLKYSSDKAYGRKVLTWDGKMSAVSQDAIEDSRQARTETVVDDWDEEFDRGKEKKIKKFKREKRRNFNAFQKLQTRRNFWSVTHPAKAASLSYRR
In short: as §1

USP38 = biological target: T2, USP38 (UniProt Q8NB14)
T2 sequence (whole entry): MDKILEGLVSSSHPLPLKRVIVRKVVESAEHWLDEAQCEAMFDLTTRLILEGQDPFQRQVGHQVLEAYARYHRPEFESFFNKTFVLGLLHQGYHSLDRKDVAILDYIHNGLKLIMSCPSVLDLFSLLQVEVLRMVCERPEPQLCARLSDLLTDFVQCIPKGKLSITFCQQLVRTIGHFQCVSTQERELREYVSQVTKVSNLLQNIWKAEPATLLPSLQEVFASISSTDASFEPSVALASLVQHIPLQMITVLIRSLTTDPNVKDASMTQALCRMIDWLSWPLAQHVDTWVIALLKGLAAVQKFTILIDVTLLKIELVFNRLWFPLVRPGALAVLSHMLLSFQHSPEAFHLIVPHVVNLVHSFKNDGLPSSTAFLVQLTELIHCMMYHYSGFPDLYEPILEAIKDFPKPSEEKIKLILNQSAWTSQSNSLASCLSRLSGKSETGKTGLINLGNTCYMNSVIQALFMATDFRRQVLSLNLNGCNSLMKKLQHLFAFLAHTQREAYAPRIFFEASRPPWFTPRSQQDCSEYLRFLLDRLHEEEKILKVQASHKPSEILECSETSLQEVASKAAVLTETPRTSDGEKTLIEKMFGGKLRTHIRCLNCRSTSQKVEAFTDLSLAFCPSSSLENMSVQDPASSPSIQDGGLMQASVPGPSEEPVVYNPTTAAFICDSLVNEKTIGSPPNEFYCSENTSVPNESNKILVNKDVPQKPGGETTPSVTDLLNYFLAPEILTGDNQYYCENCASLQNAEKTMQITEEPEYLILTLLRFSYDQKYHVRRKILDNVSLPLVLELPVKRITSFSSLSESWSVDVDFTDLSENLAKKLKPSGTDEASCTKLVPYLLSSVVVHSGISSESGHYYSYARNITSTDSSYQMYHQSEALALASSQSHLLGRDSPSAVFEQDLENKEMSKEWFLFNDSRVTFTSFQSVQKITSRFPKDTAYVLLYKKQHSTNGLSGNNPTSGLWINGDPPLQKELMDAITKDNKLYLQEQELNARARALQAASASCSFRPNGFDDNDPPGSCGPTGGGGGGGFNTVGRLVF
In short: as §1

USP39 = biological target: T3, USP39 (UniProt Q53GS9)
T3 sequence (whole entry): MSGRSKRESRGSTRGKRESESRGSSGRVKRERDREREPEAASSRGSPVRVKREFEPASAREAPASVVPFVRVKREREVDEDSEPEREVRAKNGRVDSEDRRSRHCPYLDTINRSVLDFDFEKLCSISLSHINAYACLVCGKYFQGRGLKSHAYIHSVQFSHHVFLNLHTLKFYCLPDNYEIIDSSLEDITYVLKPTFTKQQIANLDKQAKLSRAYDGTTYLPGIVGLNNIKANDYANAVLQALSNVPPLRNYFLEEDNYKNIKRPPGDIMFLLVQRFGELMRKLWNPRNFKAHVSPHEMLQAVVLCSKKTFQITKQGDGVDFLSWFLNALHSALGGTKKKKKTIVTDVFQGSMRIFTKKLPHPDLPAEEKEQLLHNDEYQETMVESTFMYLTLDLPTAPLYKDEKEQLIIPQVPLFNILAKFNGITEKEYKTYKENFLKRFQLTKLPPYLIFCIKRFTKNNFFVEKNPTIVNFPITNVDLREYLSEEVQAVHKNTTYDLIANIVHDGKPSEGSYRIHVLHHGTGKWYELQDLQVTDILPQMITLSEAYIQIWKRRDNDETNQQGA
In short: as §1

USP4 = biological target: T4, USP4 (UniProt Q13107)
T4 sequence (whole entry): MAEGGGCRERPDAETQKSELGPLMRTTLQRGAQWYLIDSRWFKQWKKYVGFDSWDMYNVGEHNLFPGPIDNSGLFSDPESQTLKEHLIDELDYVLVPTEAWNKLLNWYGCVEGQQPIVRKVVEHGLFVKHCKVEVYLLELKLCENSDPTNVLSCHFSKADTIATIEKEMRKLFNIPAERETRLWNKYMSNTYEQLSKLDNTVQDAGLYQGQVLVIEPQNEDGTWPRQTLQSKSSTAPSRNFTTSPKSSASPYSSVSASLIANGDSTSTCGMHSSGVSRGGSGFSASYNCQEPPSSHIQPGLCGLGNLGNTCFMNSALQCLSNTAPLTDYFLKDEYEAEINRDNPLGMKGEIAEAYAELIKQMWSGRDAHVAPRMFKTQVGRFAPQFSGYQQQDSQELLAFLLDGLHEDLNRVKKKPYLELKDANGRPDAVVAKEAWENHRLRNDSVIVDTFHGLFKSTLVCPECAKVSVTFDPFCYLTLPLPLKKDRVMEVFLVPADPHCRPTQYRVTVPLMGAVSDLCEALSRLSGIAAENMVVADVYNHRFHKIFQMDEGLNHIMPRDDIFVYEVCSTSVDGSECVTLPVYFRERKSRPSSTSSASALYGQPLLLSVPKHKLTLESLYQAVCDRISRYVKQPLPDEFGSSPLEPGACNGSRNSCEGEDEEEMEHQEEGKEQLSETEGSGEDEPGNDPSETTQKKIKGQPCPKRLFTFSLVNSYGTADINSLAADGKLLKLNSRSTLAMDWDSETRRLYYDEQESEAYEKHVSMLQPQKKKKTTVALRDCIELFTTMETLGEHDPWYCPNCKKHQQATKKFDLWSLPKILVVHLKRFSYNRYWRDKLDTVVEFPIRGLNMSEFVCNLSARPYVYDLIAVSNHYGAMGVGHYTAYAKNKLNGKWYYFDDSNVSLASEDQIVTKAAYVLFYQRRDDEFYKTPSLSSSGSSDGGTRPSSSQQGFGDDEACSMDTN
In short: as §1

Measured: log2 ratio of Biotin-Ahx-Ub-VS probe labelling

USP34, sequence (Q70CQ2 whole entry, the tested form may be a part): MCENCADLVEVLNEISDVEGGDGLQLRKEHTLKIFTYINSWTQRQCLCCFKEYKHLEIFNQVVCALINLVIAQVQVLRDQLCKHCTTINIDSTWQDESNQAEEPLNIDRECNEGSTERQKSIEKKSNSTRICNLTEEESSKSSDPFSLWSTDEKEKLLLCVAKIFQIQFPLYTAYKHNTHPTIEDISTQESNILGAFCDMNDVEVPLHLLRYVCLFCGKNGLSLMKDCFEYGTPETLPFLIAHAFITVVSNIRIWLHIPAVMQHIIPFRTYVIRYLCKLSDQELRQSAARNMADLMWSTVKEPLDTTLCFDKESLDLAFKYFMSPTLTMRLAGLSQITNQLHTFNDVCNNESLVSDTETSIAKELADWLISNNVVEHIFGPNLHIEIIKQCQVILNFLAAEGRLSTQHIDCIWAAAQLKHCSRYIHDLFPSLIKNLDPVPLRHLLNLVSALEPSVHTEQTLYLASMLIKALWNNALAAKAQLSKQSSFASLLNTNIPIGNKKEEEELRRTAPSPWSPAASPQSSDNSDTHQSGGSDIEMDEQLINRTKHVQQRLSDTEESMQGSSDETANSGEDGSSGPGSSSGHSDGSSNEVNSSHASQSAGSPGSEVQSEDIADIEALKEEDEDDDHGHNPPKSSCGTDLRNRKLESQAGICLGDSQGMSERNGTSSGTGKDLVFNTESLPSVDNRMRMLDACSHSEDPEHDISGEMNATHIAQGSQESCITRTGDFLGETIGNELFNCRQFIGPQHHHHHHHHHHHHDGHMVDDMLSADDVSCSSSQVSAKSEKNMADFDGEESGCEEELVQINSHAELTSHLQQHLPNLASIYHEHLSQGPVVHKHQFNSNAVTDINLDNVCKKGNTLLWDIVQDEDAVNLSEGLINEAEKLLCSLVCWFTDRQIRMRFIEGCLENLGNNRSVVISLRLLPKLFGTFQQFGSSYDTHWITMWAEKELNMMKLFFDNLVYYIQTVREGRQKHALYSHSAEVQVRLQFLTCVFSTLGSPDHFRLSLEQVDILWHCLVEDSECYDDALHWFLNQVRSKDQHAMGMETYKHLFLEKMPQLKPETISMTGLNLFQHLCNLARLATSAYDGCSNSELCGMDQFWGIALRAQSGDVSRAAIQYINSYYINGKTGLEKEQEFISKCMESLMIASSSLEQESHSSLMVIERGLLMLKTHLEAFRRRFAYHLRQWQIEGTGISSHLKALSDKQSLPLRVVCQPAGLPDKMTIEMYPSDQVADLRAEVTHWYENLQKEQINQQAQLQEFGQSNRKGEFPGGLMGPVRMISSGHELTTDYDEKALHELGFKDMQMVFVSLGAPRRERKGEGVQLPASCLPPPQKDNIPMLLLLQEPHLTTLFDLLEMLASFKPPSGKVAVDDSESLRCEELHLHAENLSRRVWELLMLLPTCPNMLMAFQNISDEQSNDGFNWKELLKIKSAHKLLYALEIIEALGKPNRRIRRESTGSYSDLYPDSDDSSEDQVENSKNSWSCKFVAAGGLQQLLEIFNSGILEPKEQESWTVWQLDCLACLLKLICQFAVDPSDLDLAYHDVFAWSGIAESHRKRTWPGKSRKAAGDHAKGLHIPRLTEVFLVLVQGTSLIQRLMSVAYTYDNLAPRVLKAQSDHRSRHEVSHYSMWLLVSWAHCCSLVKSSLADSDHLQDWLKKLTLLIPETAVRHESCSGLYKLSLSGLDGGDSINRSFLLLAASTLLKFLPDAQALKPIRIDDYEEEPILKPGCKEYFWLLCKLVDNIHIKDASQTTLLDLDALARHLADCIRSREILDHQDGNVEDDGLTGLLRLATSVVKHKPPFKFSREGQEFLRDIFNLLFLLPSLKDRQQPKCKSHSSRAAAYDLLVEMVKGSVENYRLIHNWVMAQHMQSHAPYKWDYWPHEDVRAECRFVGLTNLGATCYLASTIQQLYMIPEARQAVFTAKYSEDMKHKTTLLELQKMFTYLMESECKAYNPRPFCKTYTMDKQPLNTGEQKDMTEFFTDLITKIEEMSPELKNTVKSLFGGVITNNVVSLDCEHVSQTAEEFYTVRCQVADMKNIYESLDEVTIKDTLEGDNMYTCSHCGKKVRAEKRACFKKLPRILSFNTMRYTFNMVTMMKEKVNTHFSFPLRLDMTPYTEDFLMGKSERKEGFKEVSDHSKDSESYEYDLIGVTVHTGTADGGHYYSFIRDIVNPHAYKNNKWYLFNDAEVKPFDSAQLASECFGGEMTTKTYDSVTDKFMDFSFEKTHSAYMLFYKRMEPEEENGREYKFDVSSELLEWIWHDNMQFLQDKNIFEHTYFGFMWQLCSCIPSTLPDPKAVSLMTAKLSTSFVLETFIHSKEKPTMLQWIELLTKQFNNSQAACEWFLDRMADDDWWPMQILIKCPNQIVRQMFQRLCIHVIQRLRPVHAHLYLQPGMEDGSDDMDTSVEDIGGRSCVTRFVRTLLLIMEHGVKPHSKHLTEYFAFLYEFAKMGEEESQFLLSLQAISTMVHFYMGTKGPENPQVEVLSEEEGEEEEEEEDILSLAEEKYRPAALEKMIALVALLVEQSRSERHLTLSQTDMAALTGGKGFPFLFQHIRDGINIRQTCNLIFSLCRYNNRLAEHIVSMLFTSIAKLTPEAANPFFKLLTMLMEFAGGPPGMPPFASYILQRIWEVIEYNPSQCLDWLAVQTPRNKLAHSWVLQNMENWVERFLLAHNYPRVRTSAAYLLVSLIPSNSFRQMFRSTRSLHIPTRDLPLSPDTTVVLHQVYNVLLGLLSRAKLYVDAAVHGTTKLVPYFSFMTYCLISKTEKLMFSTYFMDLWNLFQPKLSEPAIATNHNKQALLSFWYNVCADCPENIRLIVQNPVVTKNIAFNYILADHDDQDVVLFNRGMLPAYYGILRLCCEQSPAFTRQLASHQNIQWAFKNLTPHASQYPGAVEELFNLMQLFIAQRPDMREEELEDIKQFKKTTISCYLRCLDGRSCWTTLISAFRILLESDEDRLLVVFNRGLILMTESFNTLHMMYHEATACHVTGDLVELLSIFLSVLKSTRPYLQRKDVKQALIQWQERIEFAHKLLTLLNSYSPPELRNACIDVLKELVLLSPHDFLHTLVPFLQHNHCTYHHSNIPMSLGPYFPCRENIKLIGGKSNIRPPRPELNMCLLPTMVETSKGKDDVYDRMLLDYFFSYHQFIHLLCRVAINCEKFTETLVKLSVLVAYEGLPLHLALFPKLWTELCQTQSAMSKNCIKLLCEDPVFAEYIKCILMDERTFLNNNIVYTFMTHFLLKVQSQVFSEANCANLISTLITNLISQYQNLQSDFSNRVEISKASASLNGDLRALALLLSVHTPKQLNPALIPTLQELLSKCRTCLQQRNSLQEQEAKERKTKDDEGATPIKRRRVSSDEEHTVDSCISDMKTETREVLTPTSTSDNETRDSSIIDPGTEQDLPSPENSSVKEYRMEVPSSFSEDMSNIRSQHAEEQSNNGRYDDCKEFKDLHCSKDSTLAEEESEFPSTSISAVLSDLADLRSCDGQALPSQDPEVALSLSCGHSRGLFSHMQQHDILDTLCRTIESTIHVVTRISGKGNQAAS

Cl.Cn1c(CNC(=O)CCl)nc2cccnc21
inactive: USP34 -0.174 | USP36 -0.125 | USP38 0.0315 | USP39 0.234 | USP4 -0.102
